According to PubChem BioAssay:
Unmarked numbers belong to inactive results.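 Rule for the calls, unless noted: active = mean inhibition above 46.68%, the untreated control wells mean plus 3 SD; inactive = the rest.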

What was measured:
[1] = biological target: Nuclear receptor coactivator 1 (Homo sapiens) (UniProt Q15788); test: NCOA1 GAL4-fusion reporter inhibition – cell-based, luminescence, quadruplicate, confirmation (AID 588820); settings: HEK293 GAL4-SRC1 luciferase reporter, at 3.6 µM, hits give high values;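 note: 0% = DMSO wells and 100% = gossypol 36 µM treated wells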
Chain of Nuclear receptor coactivator 1 (Homo sapiens) (Q15788 whole entry, looked up, the tested form may be a part): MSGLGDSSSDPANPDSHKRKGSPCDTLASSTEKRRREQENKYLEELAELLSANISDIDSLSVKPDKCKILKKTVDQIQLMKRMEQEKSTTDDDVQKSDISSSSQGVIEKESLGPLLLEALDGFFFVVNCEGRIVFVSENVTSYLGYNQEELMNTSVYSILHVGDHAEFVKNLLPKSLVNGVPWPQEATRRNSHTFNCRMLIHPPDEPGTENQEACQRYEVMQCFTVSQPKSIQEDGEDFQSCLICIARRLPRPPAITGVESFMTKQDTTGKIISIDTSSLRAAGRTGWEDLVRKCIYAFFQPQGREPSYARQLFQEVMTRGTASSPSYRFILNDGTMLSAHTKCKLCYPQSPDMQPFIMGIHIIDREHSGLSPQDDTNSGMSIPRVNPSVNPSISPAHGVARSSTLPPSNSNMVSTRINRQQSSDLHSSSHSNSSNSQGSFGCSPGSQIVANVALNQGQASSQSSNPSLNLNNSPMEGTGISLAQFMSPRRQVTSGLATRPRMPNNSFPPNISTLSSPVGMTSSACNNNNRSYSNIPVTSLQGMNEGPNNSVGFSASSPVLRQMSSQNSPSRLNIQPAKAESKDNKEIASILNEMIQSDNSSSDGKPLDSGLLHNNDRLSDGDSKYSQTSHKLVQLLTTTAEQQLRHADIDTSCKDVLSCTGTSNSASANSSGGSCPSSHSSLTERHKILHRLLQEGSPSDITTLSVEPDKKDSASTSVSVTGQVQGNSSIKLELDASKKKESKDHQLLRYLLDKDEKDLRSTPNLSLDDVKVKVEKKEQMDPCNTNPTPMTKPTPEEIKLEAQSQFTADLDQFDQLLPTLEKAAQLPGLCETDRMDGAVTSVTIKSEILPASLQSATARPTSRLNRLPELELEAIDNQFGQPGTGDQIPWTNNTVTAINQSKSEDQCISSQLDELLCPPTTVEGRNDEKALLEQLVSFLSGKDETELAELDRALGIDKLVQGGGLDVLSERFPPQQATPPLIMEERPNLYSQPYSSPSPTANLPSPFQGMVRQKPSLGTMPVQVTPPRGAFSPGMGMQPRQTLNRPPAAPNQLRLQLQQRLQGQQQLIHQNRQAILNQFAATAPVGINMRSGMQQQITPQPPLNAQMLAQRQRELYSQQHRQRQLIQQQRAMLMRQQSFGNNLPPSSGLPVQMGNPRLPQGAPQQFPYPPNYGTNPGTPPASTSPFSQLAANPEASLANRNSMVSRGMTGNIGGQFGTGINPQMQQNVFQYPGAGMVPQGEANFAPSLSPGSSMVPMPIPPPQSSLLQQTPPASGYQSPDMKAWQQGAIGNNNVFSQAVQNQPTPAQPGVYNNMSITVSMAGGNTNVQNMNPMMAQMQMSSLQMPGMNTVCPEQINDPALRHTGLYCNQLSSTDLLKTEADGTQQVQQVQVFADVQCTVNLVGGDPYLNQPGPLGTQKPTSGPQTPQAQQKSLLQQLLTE

[2] = repression of VP16-driven luciferase reporter – cell-based, luminescence, high throughput, counter-screen for SRC1 inhibitor project (AID 588824; in the data active = inhibition above about 25%); settings: cell-based VP16 transactivation luciferase luminescence; at 3.6 µM; hits give high values

Compound `CC(=O)N/C(=N/c1nc(C)cc(C)n1)Nc1cccc(C)c1C` has an inhibition [1] of -0.27% and an inhibition [2] of -6.32%.

Work on `O=C(CSc1n[nH]c(-c2cccnc2)n1)Nc1ccc([N+](=O)[O-])cc1` yielded an inhibition [1] of -26.9% and an inhibition [2] of -8.24%.

Work on `CC(C)(C)c1cc(C(=O)C[n+]2ccc(C(=O)NCCCO)cc2)cc(C(C)(C)C)c1O` yielded an inhibition [1] of -6.91% and an inhibition [2] of -12.9%.

`CCOc1ccc(CCN2C(=S)N([C@@H](CC(C)C)CN3CCC[C@@H]3CN3C(=S)NC[C@@H]3CC(C)C)C[C@@H]2CC(C)C)cc1` showed an inhibition [1] of 3.98% and an inhibition [2] of 5.15%.

Compound `CN=C(C)/C(C(=O)OC)=C(/O)c1c(F)cccc1F` has an inhibition [1] of -28.3% and an inhibition [2] of 3.9%.

`C=CCSc1nnc(-c2cc(C(C)(C)C)nn2Cc2ccc(F)cc2)n1C` gave an inhibition [1] of 1.92% and an inhibition [2] of 4.7%.

In the case of `Cc1cccc(C)c1NC(=O)CNC(=O)Cc1c[nH]c2ccccc12`, the inhibition [1] is reported as -0.57% and the inhibition [2] is reported as -1.35%.

Compound `S=C(NC1CCCCC1)N1CCOCCOCCN(C(=S)NC2CCCCC2)CCOCCOCC1` has an inhibition [1] of 7.13% and an inhibition [2] of 7.75%.
